Assay outcomes (PubChem)
Pf growth 96h = P. falciparum growth inhibition at 96 hours | P. falciparum luciferase reporter growth, 96 h | Potency, µM (highest dose often 28.7 µM), without a hit: top-dose activity change, negative = inhibition, usual class: inhibitors | 320,000 compounds, 6.9% hits | AID 504834; further: on the % scale 0 is the no-effect control and ±100 the full control effect
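96 h incubation, 37 C, 5% CO2, of luciferase-reporter P. falciparum-infected RBCs (2% hematocrit, 0.05% parasitemia final) with test compounds; endpoint luminescence.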
SARS PLpro yeast = inhibitors of SARS-CoV papain-like protease in yeast; S. cerevisiae expressing SARS-CoV PLpro, growth rescue; Potency, µM (highest dose often 32.9 µM), without a hit: at the highest dose activity, positive = growth rescue, most hits filed as activators; 330,000 compounds, 0.19% hits; AID 485353; calls by dose curve; further: 0% is about no effect; nearly all actives have a fitted effect of over 55% in size
AMA1 RON2 block = AMA1-RON2 (P. falciparum) interaction inhibition | AlphaScreen AMA1-biotinylated RON2 peptide binding | Potency, µM (doses to about 58.2 µM), for inactives: at the top dose activity change, negative = inhibition, actives largely listed as inhibitors | 360,000 compounds, 0.2% hits;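 further: 0% = vehicle wells and -100% = peptide control; nearly all actives have a fitted effect of over 45% in size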
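AMA1 (3D7) with his tag at 25 nM final met compounds first, then biotinylated RON2 peptide at 25 nM; detection used donor plus acceptor beads, 10 µg/mL apiece, read by AlphaScreen after 30 min at room temperature.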
Pf growth 48h = inhibits P. falciparum growth in the first generation, 48 h; P. falciparum luciferase growth in erythrocytes, 48 h; Potency, µM (doses to about 28.7 µM), for inactives: top-dose activity change, negative = inhibition, hits mostly inhibitors; 310,000 compounds, 5.9% hits; AID 504832; further: on the % scale 0 is the no-effect control and ±100 the full control effect
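Compounds are pin-transferred into medium, infected erythrocytes (2% hematocrit, 0.1% parasitemia final) are added, and plates sit one parasite generation at 37 C in 5% CO2. Detection reagent is then added and luminescence measured.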
* marks the source's active call; other numbers are inactive results; ? = inconclusive; . = no result given; [ ] = dose if it differs, or a comment. This is a sample that favours compounds with a hit; in the whole collection about 9.4% have one here. Unless noted, the call rests on the fitted dose curve; in most records, active means well fitted curve in the direction sought with a large enough effect; inconclusive means small, poorly fitted or top-dose-only effect, or another doubt; inactive means no such curve, though single readings can be large; an effect the other way counts as inactive or inconclusive. Potency means the concentration at half of the fitted maximal effect.

SMILES | Pf growth 96h | SARS PLpro yeast | AMA1 RON2 block | Pf growth 48h
CCN(CC)CCNc1ccc(CO)c2sc3ccccc3c(=O)c12 | 2.9µM* | -2% | 10% | 3.7µM*
CCOC(=O)c1sc2nc(C)nc(NCc3ccc(Cl)cc3)c2c1C | ? | -1% | 6% | 9.3µM*
C/C(=N\NC(=O)c1cc(Cl)ccc1O)c1ccc(Br)s1 | 87% | 10% | 17% | 46%
CCN(c1ccccc1)S(=O)(=O)c1ccc(C(=O)NCC(c2cccs2)N(C)C)cc1 (stereo not drawn) | ? | -4% | -7% | ?
COc1ccc(NC(=O)COc2cccc3c2CCN(Cc2cccnc2)C3=O)cc1 | ? | -5% | 0% | ?
COc1ccc(C2C(C(=O)Nc3cc(OC)c(OC)c(OC)c3)c3ccccc3C(=O)N2C)cc1OC (stereo not drawn) | 51% | 1% | -14% | 12µM*
COc1ccc(C2C(C(=O)NC(C)C)c3ccccc3C(=O)N2C)cc1OC (stereo not drawn) | 1µM* | 0% | 5% | -1%
CCCc1sc(N/N=C/c2ccccn2)nc1-c1ccc(Br)cc1 | 9% | -11% | 57% | 1.7µM*
Cc1cccc(OCC(=O)NNc2c3ccccc3nc3ccccc23)c1 | 3.7µM* | -5% | -9% | ?
CCOC(=O)N1CCC(NC(=O)CCS(=O)(=O)c2ccc3c(c2)CCN3C(=O)CC)CC1 | 6% | 3% | 3% | -12%
O=C(CCC(=O)n1ncc2ccccc21)NCc1ccc(F)cc1 | 23% | 6% | -4% | -17%
O=C1CC(c2ccco2)Cc2nc(Nc3ccc(F)cc3)ncc21 (stereo not drawn) | . | -10% | -9% | 14%
CCCCNCC(O)(c1ccc(Cl)cc1)c1ccc(Cl)cc1 | 2.3µM* | 0% | -8% | 13µM*
O=C(Cn1nc(C(F)(F)F)cc1C1CC1)NCc1ccccc1F | 9% | 1% | -3% | -4%
Nc1ccc(C(=O)C(=O)c2ccc(N)cc2)cc1 | 39% | -1% | 13% | 0%
O=C(NCCNc1ccc2ccccc2c1)c1cccn2c(=O)c3sccc3nc12 | 1.9µM* | 2% | . | ?
COc1ccc(C(=O)Nc2ccc3nc(N4CCOCC4)sc3c2)cc1OC | ? | -6% | -9% | -8%
Cc1ccccc1Nc1nc(N)nc(COC(=O)c2cccc(S(=O)(=O)N(C)c3ccccc3)c2)n1 | 5.9µM* | 2% | -1% | ?
COc1ccc([N+](=O)[O-])cc1NC(=O)CSc1nc(C)c(C)c(C)n1 | 29% | 24% | -3%[11.6 µM] | -4%
COc1cc2c(cc1OC)C1O[C@](CCCCN3C(=O)c4ccccc4C3=O)(C2)OC2=C1C(=O)CCC2 | 1.5µM* | -5%[6.58 µM] | . | 1.5µM*
Cc1cc(=O)c2n(Cc3ccc(Cl)cc3)nc[n+]2[nH]1 | -74% | 1% | 1% | -7%
COc1ccccc1N(CC(=O)NCc1cccnc1)S(C)(=O)=O | . | 1% | 1% | 19%
Cc1ccc(/C=C2/C(=O)c3ccc(C(=O)O)cc3C2=O)o1 | 8.3µM* | 1% | 4% | 28%
Cc1cc(=O)oc2c3c(cc(OCC(=O)Nc4cccnc4)c12)OC(C)(C)CC3 | 1.3µM* | -4% | -5% | -24%
Cc1ccc(C)c(-n2nnnc2SCC(=O)Nc2cccc(-c3nnc4n3CCCCC4)c2)c1 | ? | 0% | -9% | 9.3µM*
Nc1ccc2c(c1)C/C(=C/c1ccco1)C2=O | 274% | -53% | -15% | 332%
COc1cc(NC(C)C(=O)N2CC(C)OC(C)C2)cc(OC)c1 (stereo not drawn) | . | -1% | -14% | 4.7µM*
CC1OC(OC2CCC3(C)C(CCC4C3CC(O)C3(C)C(C5=CC(=O)OC5)CCC43O)C2)CC(O)C1OC1CC(O)C(OC2CC(O)C(OC3OC(CO)C(O)C(O)C3O)C(C)O2)C(C)O1 (stereo not drawn) | ? | . | . | -17%
